Nrf2 activator: qHTS of Nrf2 Activators | Potency, µM (series often up to 46.1 µM), hits mostly activators | actives 0.31% (n = 410,000) | AREc32 ARE-luciferase reporter (MCF7-derived line), luminescence, 24 h; note: nearly all actives have a fitted effect of over 65% in size
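Nrf2 activation is followed as ARE-luciferase induction in the AREc32 line after one day of compound treatment; luminescence is read with Steady-Glo.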
LDHA block: qHTS assay for inhibitors of human lactate dehydrogenase; actives 0.15% (n = 480,000); L-lactate dehydrogenase A chain (Homo sapiens), P00338; purified LDHA, NADH/diaphorase-resazurin fluorescence; stronger effect = lower value; activity change, % (values are at about 110 or 230 µM); in the data active = activity change below about -30%; inconclusive = mostly about -25% to -30%
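Remaining NADH was detected by diaphorase (0.133 mg/mL) converting 37 µM resazurin to fluorescent resorufin, read at 0 and 20 minutes. The preceding 5-minute room-temperature reaction used 2 nM LDHA, 0.2 mM sodium pyruvate and 0.06 mM NADH at pH 7.4.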
mIDH1 inhibitor: qHTS for Inhibitors of mutant isocitrate dehydrogenase 1 (IDH1): qHTS; Isocitrate dehydrogenase [NADP] cytoplasmic (Homo sapiens), O75874; IDH1-R132H enzyme, NADPH consumption, diaphorase/resazurin fluorescence; Potency, µM (top dose mostly 76.6 µM), most hits filed as inhibitors; actives 0.093% (n = 390,000); note: nearly all actives have a fitted effect of over 65% in size
Target sequence (O75874 whole entry R132H, stated change not applied): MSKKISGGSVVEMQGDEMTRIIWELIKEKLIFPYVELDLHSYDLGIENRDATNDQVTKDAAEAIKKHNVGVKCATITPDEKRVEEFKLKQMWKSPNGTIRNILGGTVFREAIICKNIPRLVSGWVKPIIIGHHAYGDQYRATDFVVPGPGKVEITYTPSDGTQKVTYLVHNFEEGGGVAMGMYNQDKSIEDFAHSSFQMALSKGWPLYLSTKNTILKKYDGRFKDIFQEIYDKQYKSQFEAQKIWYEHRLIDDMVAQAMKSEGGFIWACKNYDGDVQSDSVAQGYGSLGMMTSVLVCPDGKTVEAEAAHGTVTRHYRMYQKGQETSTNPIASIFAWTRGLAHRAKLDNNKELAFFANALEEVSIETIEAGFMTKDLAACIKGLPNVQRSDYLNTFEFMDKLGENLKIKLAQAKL
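IDH1-R132H (0.5 ug/mL) preincubated 30 min with compound, then NADPH (0.016 mM) and alpha-KG (2 mM) added; 80 min at RT, pH 7.5. Remaining NADPH coupled via diaphorase/resazurin to fluorescence (540/590 nm); concentration-response curves normalized to no-enzyme control.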
Nrf2 inh: Nrf2 qHTS screen for inhibitors; A549 ARE-Fluc reporter, luciferase luminescence, 18-24 h; Potency, µM (series often up to 46 µM), hits mostly inhibitors; actives 2.1% (n = 360,000); AID 504444, 2011; note: nearly all actives have a fitted effect of over 60% in size
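Cells were seeded and rested 2 h, then exposed to compounds for 18-24 h. CellTiter-Fluor was read first as a viability measure. BugLite was added 15 min before the final luminescent read of ARE-luciferase activity in A549 cells.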
A549 viability: Nrf2 qHTS screen for inhibitors: counterscreen for cytotoxicity; A549 ARE-Fluc cells, CellTiter-Fluor viability, 18-24 h; Potency, µM (series often up to 46 µM), usual class: inhibitors; actives 0.16% (n = 390,000); AID 504648, 2011
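A549 ARE-Fluc cells in 5% FBS OPTI-MEM, 5000 cells/well, rested 2 h then exposed to compounds in concentration-response for 18-24 h at 37 °C. Viability by CellTiter-Fluor fluorescence (Ex 405/Em 525) after 30 min; luciferase luminescence (BugLite, 15 min, RT) read afterwards.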
12-LOX inh: Primary qHTS assay for inhibitors of human arachidonate 12S-lipoxygenase (ALOX12): Round 2 | Polyunsaturated fatty acid lipoxygenase ALOX12 (Homo sapiens), P18054 | purified 12hLO, xylenol orange hydroperoxide absorbance | Potency, µM (top dose mostly 108 µM), usual class: inhibitors | actives 1.1% (n = 580,000) | AID 1671190, 2021
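Hydroperoxide product was detected by ferrous iron/xylenol orange as the 573 to 405 nm absorbance ratio. Arachidonic acid at 40 uM (final) was turned over for 30 min at room temperature by 150 nM human 12hLO, pH 7.0 Hepes buffer, after 15 min compound preincubation.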
Numbers stand for hits. Rows were chosen to be rich in hits. Some 2.7% of all compounds tested hit in one or more screens of this group. Unless noted, calls come from the whole dose curve; as a rule, active = well fitted curve in the direction sought with a large enough effect; inconclusive = small, poorly fitted or top-dose-only effect, or another doubt; inactive = no such curve, though single readings can be large; an effect the other way counts as inactive or inconclusive.

COc1cc(OC)c(OC)cc1/C=C/c1ccc2ccccc2[n+]1C was read as LDHA block inactive.
`O=S(=O)(c1cccc(Br)c1)N1CCOCC1` gave LDHA block inactive and 12-LOX inh inconclusive.
COc1ccc2c(c1)CCc1c(C(=O)Nc3c(C)nn(Cc4ccc(C)cc4)c3C)noc1-2 was read as Nrf2 activator inactive, LDHA block inactive, mIDH1 inhibitor inactive, Nrf2 inh 15µM, A549 viability inactive and 12-LOX inh inactive.
`O=C(O)C(CO)N=Cc1c(O)c2ccccc2oc1=O` (stereo not given) gave Nrf2 activator inactive, LDHA block inactive, mIDH1 inhibitor inactive, Nrf2 inh 6.5µM, A549 viability inconclusive and 12-LOX inh inactive.
Screening CC(NC(=O)CC1CCCC1)c1ccccc1F (stereo not given) returned LDHA block inactive and 12-LOX inh inactive.
Screening COc1ccccc1NC(=O)C(=O)N/N=C/c1ccc([N+](=O)[O-])s1 returned Nrf2 activator inactive, LDHA block inactive, mIDH1 inhibitor inactive, Nrf2 inh inactive, A549 viability inactive and 12-LOX inh inactive.
For CC[C@@H](C(=O)[C@H](C)[C@@H](O)[C@H](C)CCc1ccc(C)c(O)c1C(=O)O)C1O[C@@](CC)(C2CC[C@](O)(CC)[C@H](C)O2)C[C@@H]1C (stereo not given in full) the results were 12-LOX inh inactive.
For CCN(CC)Cc1ccc(CNC(=O)c2c(C)[nH]c3ccccc23)cc1 the results were LDHA block inactive and 12-LOX inh inactive.
O=c1c(-c2ccco2)[n+]([O-])c2ccccc2n1OCc1c(F)cccc1F was read as Nrf2 activator 0.71µM, LDHA block inactive, mIDH1 inhibitor inactive, Nrf2 inh inactive, A549 viability inactive and 12-LOX inh inconclusive.
Cc1nnc(Sc2cc(NCCO)c([N+](=O)[O-])c3nonc23)s1 was read as Nrf2 activator inactive, LDHA block inactive, mIDH1 inhibitor inactive, Nrf2 inh inconclusive, A549 viability 26µM and 12-LOX inh inconclusive.
CCOc1ccccc1CNc1ncnc2ccc(-c3c(C)noc3C)cc12 was read as Nrf2 activator inactive, LDHA block inactive, Nrf2 inh 16µM, A549 viability inactive and 12-LOX inh inactive.
Screening O=C(OCc1ccccc1)c1ccc(NCc2cc(O)ccc2O)cc1 returned Nrf2 activator inconclusive, LDHA block inactive, mIDH1 inhibitor inactive, Nrf2 inh inactive, A549 viability inactive and 12-LOX inh inconclusive.
For O=C(c1ccc(F)cc1)c1ccc(N2CCCCC2)cc1 the results were Nrf2 activator inactive, LDHA block inactive, mIDH1 inhibitor inactive, Nrf2 inh inconclusive, A549 viability inactive and 12-LOX inh inactive.
`O=C(COc1ccc([N+](=O)[O-])cc1)NNC(=S)NC(=O)c1ccc(Br)cc1` gave Nrf2 activator inactive, LDHA block inactive, mIDH1 inhibitor inactive, Nrf2 inh inactive, A549 viability inactive and 12-LOX inh 40µM.
`Cn1c(NCc2ccccc2)nc2cc(-c3ccccc3)sc2c1=O` gave Nrf2 activator inactive, LDHA block inactive and 12-LOX inh inactive.
For COc1ccc2[nH]cc(CCNC(=O)c3cnn(-c4ccc(C)cc4)c3C3CCN(C(=O)OC(C)(C)C)CC3)c2c1 the results were Nrf2 activator inactive, LDHA block inactive, mIDH1 inhibitor inactive, Nrf2 inh 15µM, A549 viability inactive and 12-LOX inh inactive.
`CC(=O)c1c(C)[nH]c(C(=O)OC(C)C(=O)Nc2ccc(Cl)cn2)c1C` (stereo not given) gave LDHA block inactive and 12-LOX inh inconclusive.
For COc1ccc(Cl)cc1NC(=O)COC(=O)c1c(-c2ccccc2)noc1C the results were Nrf2 activator inactive, LDHA block inactive, mIDH1 inhibitor inactive, Nrf2 inh 10µM, A549 viability inactive and 12-LOX inh inactive.
O=C(O)c1cccc(N2C(=O)/C(=C/c3ccc(SCc4ccc(Cl)cc4)o3)SC2=S)c1 was read as Nrf2 activator inactive, LDHA block inactive, mIDH1 inhibitor inactive, Nrf2 inh inconclusive, A549 viability inactive and 12-LOX inh 3.5µM.
O=C(c1ccc(S(=O)(=O)NCC2CCCO2)cc1)N1CCN(c2cccc(Cl)c2)CC1 (stereo not given) was read as Nrf2 activator inactive, LDHA block inactive, mIDH1 inhibitor inactive, Nrf2 inh 13µM, A549 viability inactive and 12-LOX inh inactive.
`O=C(Cc1c[nH]c2ncc(-c3cccc(Cl)c3)cc12)NCc1cccnc1` gave 12-LOX inh inactive.
Screening COc1ccc(-c2nn(-c3ccccc3)cc2C(=O)NCCN2CCOCC2)cc1 returned LDHA block inactive and 12-LOX inh inactive.
For COc1cc(OC)cc(C(=O)Nc2nc(-c3ccccc3)c(-c3ccccc3)o2)c1 the results were Nrf2 activator inactive, LDHA block inactive, mIDH1 inhibitor inactive, Nrf2 inh 18µM, A549 viability inconclusive and 12-LOX inh inactive.
For Cc1c(C(=O)N(CCC#N)c2ccccc2)sc2nc3n(c(=O)c12)CCCCC3 the results were LDHA block inactive and 12-LOX inh inactive.
Cc1ccc(CCN2CCC3(Cc4ccccc4CN([S+](C)(=O)[O-])C3)C2)cc1 (stereo not given) was read as 12-LOX inh 7.08µM.
Cc1cc(C)cc(NC(=O)c2cc(S(=O)(=O)NCCC3=CCCCC3)ccc2F)c1 was read as Nrf2 activator inactive, LDHA block inactive, mIDH1 inhibitor inactive, A549 viability inactive and 12-LOX inh inconclusive.
Screening CCc1nc2ccccc2n1CCCCOc1cccc(C)c1 returned Nrf2 activator inactive, LDHA block inactive, mIDH1 inhibitor inactive, Nrf2 inh inconclusive, A549 viability inactive and 12-LOX inh 40µM.
For O=C(O)c1ccc(-c2sc(Nc3ccccc3)n[n+]2-c2ccccc2)cc1 the results were Nrf2 activator inactive, LDHA block inactive, mIDH1 inhibitor inactive, Nrf2 inh inactive, A549 viability inactive and 12-LOX inh inconclusive.
For Cc1n[nH]c(C)c1CCc1nc2c3ccccc3nc(SCC(=O)Nc3ccccc3F)n2n1 the results were Nrf2 activator inactive, LDHA block inactive, mIDH1 inhibitor inactive, Nrf2 inh inconclusive, A549 viability inconclusive and 12-LOX inh inactive.
Cc1ccc(-c2cc(Nc3cccc(C)c3)nc(C)n2)cc1 was read as LDHA block inactive and 12-LOX inh 50.1µM.

Assay outcomes deposited in PubChem BioAssay by National Center for Advancing Translational Sciences (NCATS).
